# Reference: PubChem BioAssay (EPA / NIEHS)
# Results filed as inconclusive are left out. The source made the active and inactive calls. Rule for the calls: active = hit-call score of the fitted dose curve at least 0.9, where 1 is the maximum; inconclusive = response in the unintended direction; inactive = score below 0.9.
# Tested on: Sodium/Iodide Symporter (NIS), SLC5A5 (gene 6528)
# Experiment: CPHEA_Stoker_NIS_Inhibition_RAIU: CPHEA's Radioactive Iodide Uptake (RAIU) Assay for Sodium/Iodide Symporter (NIS) Inhibition, Stoker and Laws Labs (AID 2283841)
# In short: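 hNIS-HEK293T-EPA cells incubated 2 h at room temperature with compound (0.001–100 uM, 0.5% DMSO) and 329 pM final 125I in HBSS/10 mM HEPES, pH 7.4. Intracellular 125I counted; normalised to DMSO maximal uptake, triplicate, three biological replicates.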
Compound,AC50,outcome
CN(C)c1ccc(C(=N)c2ccc(N(C)C)cc2)cc1,19.8 µM (active),–
CCCCCCCC[N+](C)(CCCCCCCC)CCCCCCCC,10.4 µM (active),–
CC(C)(C)c1ccc(OC(=O)c2ccccc2O)cc1,–,inactive
O=c1cc(-c2ccccc2)oc2ccccc12,–,inactive
c1ccc2c(c1)ccc1cc3c(ccc4ccccc43)cc12,–,inactive
Oc1ccc(Cl)cc1Cc1cc(Cl)ccc1O,9.92 µM (active),–
NC(CO)(CO)CO,–,inactive
CCN(CCC#N)c1ccc(N=Nc2c(Cl)cc([N+](=O)[O-])cc2Cl)cc1,–,inactive
CCOC(=O)Cc1cccc2ccccc12,–,inactive
O=C(C=Cc1ccccc1)OCc1ccccc1,–,inactive
CO[Si](OC)(OC)c1ccccc1,–,inactive
CCCCCCCCCCOS(=O)(=O)O,8.08 µM (active),–
CC/C=C\C/C=C\C/C=C\CCCCCCCC(=O)O,–,inactive

# Tested on: not listed separately
# Experiment: CPHEA_Stoker_NIS_Cytotoxicity: Cytotoxicity Assessment for CPHEA's Radioactive Iodide Uptake (RAIU) Assay for Sodium/Iodide Symporter (NIS) Inhibition, Stoker and Laws Labs (AID 2283897);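 for AC50: active means loss of ATP signal versus DMSO meaning cytotoxicity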
# In short: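 hNIS-HEK293T-EPA cells, human NIS expressed in HEK293T, treated 2 h with chemicals (0.001–100 uM, 0.5% final DMSO). ATP content read by CellTiter-Glo luminescence; loss of signal analysed relative to DMSO.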
Compound,outcome,AC50
CN(C)c1ccc(C(=N)c2ccc(N(C)C)cc2)cc1,inactive,–
CCCCCCCC[N+](C)(CCCCCCCC)CCCCCCCC,–,50 µM (active)
CC(C)(C)c1ccc(OC(=O)c2ccccc2O)cc1,inactive,–
O=c1cc(-c2ccccc2)oc2ccccc12,inactive,–
c1ccc2c(c1)ccc1cc3c(ccc4ccccc43)cc12,inactive,–
Oc1ccc(Cl)cc1Cc1cc(Cl)ccc1O,–,50 µM (active)
NC(CO)(CO)CO,inactive,–
CCN(CCC#N)c1ccc(N=Nc2c(Cl)cc([N+](=O)[O-])cc2Cl)cc1,inactive,–
CCOC(=O)Cc1cccc2ccccc12,inactive,–
O=C(C=Cc1ccccc1)OCc1ccccc1,inactive,–
CO[Si](OC)(OC)c1ccccc1,inactive,–
CCCCCCCCCCOS(=O)(=O)O,inactive,–
CC/C=C\C/C=C\C/C=C\CCCCCCCC(=O)O,inactive,–
C1CN(SSN2CCOCC2)CCO1,inactive,–

# Tested on: not listed separately
# Experiment: TOX21_PR_BLA_Followup_Agonist_viability: Viability Assessment in the Tox21 HEK293 Progesterone Receptor (PR) Agonism Beta-lactamase Follow-Up Assay (AID 2283935);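 note: signal loss means lower viability so actives are cytotoxic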
# In short: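 PR-UAS-bla HEK293T cells in 2% charcoal-stripped FBS medium, compound added after 6 hr plating, 16 hr at 37C/5% CO2. After bla FRET read, CellTiter-Glo added; luminescence read after 30 min at room temperature; signal loss marks cytotoxicity.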
Compound,outcome,AC50
COc1ccc(C(Cl)=C(c2ccc(OC)cc2)c2ccc(OC)cc2)cc1,inactive,–
Cc1ccc(C(C)c2ccc(C)c(C)c2)cc1C,inactive,–
CC(=O)[C@H]1[C@H](C#N)C[C@H]2[C@@H]3CC=C4C[C@@H](O)CC[C@]4(C)[C@H]3CC[C@@]21C,inactive,–
C[C@]12CCC(=O)C=C1CC[C@@H]1[C@@H]2C(=O)C[C@@]2(C)[C@H]1CC[C@]2(O)C(=O)CO,inactive,–
C[C@]12C=CC(=O)C=C1CC[C@@H]1[C@@H]2[C@@H](O)C[C@@]2(C)[C@H]1CC[C@]2(O)C(=O)CO,inactive,–
CCOC(=O)c1ccccc1C(=C1C=C(Br)C(=O)C(Br)=C1)c1cc(Br)c(O)c(Br)c1,inactive,–
C#CC1(O)CC[C@H]2[C@@H]3CCC4=CCCC[C@@H]4[C@H]3CC[C@@]21C (stereo partly specified),inactive,–
CCC(=O)Oc1ccc(/C(CC)=C(\CC)c2ccc(OC(=O)CC)cc2)cc1,inactive,–
Nc1ccc(-c2ccc(F)cc2)cc1,inactive,–
CC(C)(c1cc(Br)c(OCCO)c(Br)c1)c1cc(Br)c(OCCO)c(Br)c1,–,32.2 µM (active)

# Tested on: not listed separately
# Experiment: TOX21_PR_BLA_Followup_Antagonist_viability: Viability Assessment in the Tox21 HEK293 Progesterone Receptor (PR) Antagonism Beta-lactamase Follow-Up Assay (AID 2283936);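 note: hits lower the luminescence signal meaning cytotoxicity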
# In short: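 PR-UAS-bla HEK293T cells (3,000/well, 2% charcoal-stripped FBS) given compound plus R5020 agonist, 16 h at 37C. CellTiter-Glo added after bla read, 30 min at room temperature; luminescence loss indicates cytotoxicity.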
Compound,outcome,AC50
COc1ccc(C(Cl)=C(c2ccc(OC)cc2)c2ccc(OC)cc2)cc1,inactive,–
Cc1ccc(C(C)c2ccc(C)c(C)c2)cc1C,inactive,–
CC(=O)[C@H]1[C@H](C#N)C[C@H]2[C@@H]3CC=C4C[C@@H](O)CC[C@]4(C)[C@H]3CC[C@@]21C,inactive,–
C[C@]12CCC(=O)C=C1CC[C@@H]1[C@@H]2C(=O)C[C@@]2(C)[C@H]1CC[C@]2(O)C(=O)CO,inactive,–
C[C@]12C=CC(=O)C=C1CC[C@@H]1[C@@H]2[C@@H](O)C[C@@]2(C)[C@H]1CC[C@]2(O)C(=O)CO,inactive,–
CCOC(=O)c1ccccc1C(=C1C=C(Br)C(=O)C(Br)=C1)c1cc(Br)c(O)c(Br)c1,inactive,–
C#CC1(O)CC[C@H]2[C@@H]3CCC4=CCCC[C@@H]4[C@H]3CC[C@@]21C (stereo partly specified),inactive,–
CCC(=O)Oc1ccc(/C(CC)=C(\CC)c2ccc(OC(=O)CC)cc2)cc1,inactive,–
Nc1ccc(-c2ccc(F)cc2)cc1,inactive,–
CC(C)(c1cc(Br)c(OCCO)c(Br)c1)c1cc(Br)c(OCCO)c(Br)c1,–,54 µM (active)

# Molecular target: PGR (gene 5241) (UniProt P06401)
# Experiment: TOX21_PR_LUC_Followup_Antagonist: Tox21 HEK293 Progesterone Receptor (PR) Antagonism Luciferase Follow-Up Assay (AID 2283938);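 note: curve fitted upward as signal gain over DMSO baseline despite antagonist label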
# In short: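 Cells are grown 5 days in charcoal-stripped-FBS assay medium, plated, left 5 h, then dosed with compound and incubated 16 h. ONE-Glo reagent is added and luminescence read after 30 min.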
# Sequence of PGR (gene 5241) (P06401 whole entry, looked up): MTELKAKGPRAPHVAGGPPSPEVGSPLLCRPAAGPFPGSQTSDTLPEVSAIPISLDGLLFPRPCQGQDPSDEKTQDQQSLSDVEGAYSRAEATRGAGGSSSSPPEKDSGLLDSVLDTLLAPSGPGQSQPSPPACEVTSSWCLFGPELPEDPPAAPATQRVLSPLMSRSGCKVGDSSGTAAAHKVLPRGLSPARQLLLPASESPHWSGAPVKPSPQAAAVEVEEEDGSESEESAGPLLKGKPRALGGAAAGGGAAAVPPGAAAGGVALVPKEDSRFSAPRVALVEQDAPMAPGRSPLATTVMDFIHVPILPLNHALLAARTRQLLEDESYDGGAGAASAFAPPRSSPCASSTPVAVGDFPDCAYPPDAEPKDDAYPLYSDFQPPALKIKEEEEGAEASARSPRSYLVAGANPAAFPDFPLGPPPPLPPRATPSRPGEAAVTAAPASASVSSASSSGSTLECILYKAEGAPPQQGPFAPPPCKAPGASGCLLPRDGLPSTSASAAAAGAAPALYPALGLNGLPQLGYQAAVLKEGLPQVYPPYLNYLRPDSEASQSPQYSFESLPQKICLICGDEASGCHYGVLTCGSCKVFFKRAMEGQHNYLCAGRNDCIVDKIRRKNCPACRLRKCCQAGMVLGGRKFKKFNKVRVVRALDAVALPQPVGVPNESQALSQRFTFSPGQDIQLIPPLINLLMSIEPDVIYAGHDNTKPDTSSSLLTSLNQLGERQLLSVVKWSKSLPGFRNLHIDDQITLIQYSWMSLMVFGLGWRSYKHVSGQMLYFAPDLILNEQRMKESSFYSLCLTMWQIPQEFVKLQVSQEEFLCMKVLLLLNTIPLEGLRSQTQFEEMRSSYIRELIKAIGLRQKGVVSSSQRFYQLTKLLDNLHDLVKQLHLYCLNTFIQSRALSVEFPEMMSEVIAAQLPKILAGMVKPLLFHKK
Compound,AC50,outcome
COc1ccc(C(Cl)=C(c2ccc(OC)cc2)c2ccc(OC)cc2)cc1,8.88 µM (active),–
Cc1ccc(C(C)c2ccc(C)c(C)c2)cc1C,–,inactive
CC(=O)[C@H]1[C@H](C#N)C[C@H]2[C@@H]3CC=C4C[C@@H](O)CC[C@]4(C)[C@H]3CC[C@@]21C,–,inactive
C[C@]12CCC(=O)C=C1CC[C@@H]1[C@@H]2C(=O)C[C@@]2(C)[C@H]1CC[C@]2(O)C(=O)CO,–,inactive
CCOC(=O)c1ccccc1C(=C1C=C(Br)C(=O)C(Br)=C1)c1cc(Br)c(O)c(Br)c1,28.9 µM (active),–
C#CC1(O)CC[C@H]2[C@@H]3CCC4=CCCC[C@@H]4[C@H]3CC[C@@]21C (stereo partly specified),23.9 µM (active),–
CCC(=O)Oc1ccc(/C(CC)=C(\CC)c2ccc(OC(=O)CC)cc2)cc1,16.5 µM (active),–
Nc1ccc(-c2ccc(F)cc2)cc1,–,inactive
CC(C)(c1cc(Br)c(OCCO)c(Br)c1)c1cc(Br)c(OCCO)c(Br)c1,12.8 µM (active),–
